Calls of active or inactive are those of the source. Rule for the calls: active = hit-call score of the fitted dose curve at least 0.9, where 1 is the maximum; inactive = score below 0.9.
Test: ATG_PXRE_CIS: Attagene CIS-FACTORIAL HepG2 Assay for human Pregnane X Receptor Element (PXRE) (AID 2282957)
Details: HepG2 Attagene CIS-FACTORIAL PXRE reporter, mRNA; actives raise or lower the signal
How it was run: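 HepG2 cells transiently transfected with cis-element-driven multiplexed reporter units; after 24 h chemical exposure, reporter mRNA measured by RT-PCR, 6-FAM labelling, HpaI digestion and capillary electrophoresis. Bidirectional fitting relative to DMSO.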

| SMILES | outcome | AC50 |
| --- | --- | --- |
| CCCCCCCCCCCCOCCO | inactive | – |
| CCC(=O)OCCC(C)CCC=C(C)C (stereo not given) | – | 41.1 µM (active) |
| CCCCCCCCCCN | inactive | – |
| O=C1C(c2[nH]c3ccc(S(=O)(=O)O)cc3c2O)=Nc2ccc(S(=O)(=O)O)cc21 | inactive | – |
| CCCCOCCOCCOCCOCCO | – | 27.5 µM (active) |
| NCCCCCCN | inactive | – |
| CC(C)(COC(=O)c1ccccc1)COC(=O)c1ccccc1 | – | 34.7 µM (active) |
| O=C(COc1ccc(Cl)cc1)N1CCN(Cc2ccc3c(c2)OCO3)CC1 | – | 4.76 µM (active) |
| O=CCCc1ccccc1 | – | 23.6 µM (active) |
| CCCCCCCCC=O | inactive | – |
| OCCCCCO | – | 76.5 µM (active) |
| C=C(C)C(=O)Nc1ccc(Cl)c(Cl)c1 | – | 10.2 µM (active) |
| C=C(C)[C@@H]1CC[C@@H](C)C[C@@H]1O | inactive | – |
| OC[C@H]1O[C@H](O[C@]2(CCl)O[C@H](CCl)[C@@H](O)[C@@H]2O)[C@H](O)[C@@H](O)[C@H]1Cl | inactive | – |
| Cc1ccc(C=O)s1 | – | 35.7 µM (active) |
| C=O | – | 27.7 µM (active) |
| O=C(O)c1cccc(C(F)(F)F)c1 | inactive | – |
| Fc1c(F)c(F)c(Br)c(F)c1F | – | 46.5 µM (active) |

| SMILES | outcome | AC50 |
| --- | --- | --- |
| C=C(C)C1CCC(C)CC1O (stereo not given) | inactive | – |
| O=S(=O)(O)NC1CCCCC1 | inactive | – |
| CCCCCCCCCCC(CO)CCCCCCCC (stereo not given) | inactive | – |
| CO[Si](CCCn1c(=O)n(CCC[Si](OC)(OC)OC)c(=O)n(CCC[Si](OC)(OC)OC)c1=O)(OC)OC | – | 28.6 µM (active) |
| C=CCOc1nc(OCC=C)nc(OCC=C)n1 | – | 17.2 µM (active) |
| C=C(C)C(=O)O[C@H]1C[C@@H]2CC[C@@]1(C)C2(C)C | – | 26.5 µM (active) |
| Cc1ccc(S)cc1 | inactive | – |
| CCCCCCOC(=O)CCCCC | inactive | – |
| CC(C)=CCO | – | 47.2 µM (active) |
| CCOc1ccccc1OCC | – | 24.9 µM (active) |
| CC(=O)C(=O)O | inactive | – |
| CC1(C)C(=O)N(Br)C(=O)N1Cl | – | 67.5 µM (active) |
| CCC(C)CCCC(C)(C)O (stereo not given) | inactive | – |
| Clc1sc(Cl)c(Cl)c1Cl | inactive | – |
| CC1(CO)CN(c2ccccc2)NC1=O (stereo not given) | inactive | – |
| CCOC(=O)c1ccccc1OC | – | 54 µM (active) |
| CCCOCC(C)O (stereo not given) | – | 25.5 µM (active) |
